From PubChem BioAssay (EPA / NIEHS) come the findings set out here.

Structures are written as SMILES. Activity calls are given as the source filed them. How the source made its calls: active means hit-call score of the fitted dose curve at least 0.9, where 1 is the maximum; inactive means score below 0.9.

Read-out in the test: growth arrest and DNA damage 45 (GADD45A), GADD45A (gene 1647)
In words: LTEA_HepaRG_GADD45A: Life Technologies and Expression Analysis (LTEA) Assay for growth arrest and DNA damage 45 (GADD45A) using HepaRG (AID 2283458). The note with it: mRNA level, 48 h; actives raise or lower the signal. As to the method: LTEA_HepaRG is a cell based, multiplexed-readout assay that uses HepaRG, a human liver cell line, with measurements taken at 48 hours after chemical dosing on a 96-well plate.LTEA_HepaRG_GADD45A is one of 102 assay component(s) measured in the LTEA HepaRG cell culture assay. It is a marker of Oxidative Stress.Data from the assay component LTEA_HepaRG_GADD45A was analyzed into 1 endpoint. This assay endpoint, LTEA_HepaRG_GADD45A, was analyzed with bidirectional fitting relative to DMSO as the negative control and baseline of activity. Using a type of inducible reporter, measures of mRNA induction for gain or loss-of-signal activity can be used to understand regulation of transcription factor activity. To generalize the intended target to other relatable targets, this assay endpoint is annotated to the cell cycle intended target family, where the subfamily is Oxidative Stress.
A total of 1060 chemcials from the ToxCast library were tested in eight-point concentration-response experiments. Cell culture and cytotoxicity assays were conducted at Thermo Fisher Scientific's Custom Services facility (Madison, WI). A single lot of human HepaRG cells (Thermo Fisher Scientific, Frederick, MD) was used for the cell culture experiments. 96-well format collagen type I coated plates of human HepaRG cells were prepared using established methods. Briefly, cryopreserved HepaRG cells were thawed, plated at a density of approximately 100,000 cells/well in HepaRG Thaw, Plate, and General Purpose media (HPRG770, Thermo Fisher Scientific), and incubated for 48 hours. 0.5% DMSO was selected as vehicle control to balance the requisite need of DMSO in HepaRG cultures to maintain differentiation (for example, baseline metabolism, proportions of hepatocytes vs. cholangiocytes), while enabling further hepatic receptor pathway activation (for example, PXR and CAR) in response to chemical exposure. 48 hours after plating, the culture medium was replaced with HepaRG Serum-Free Incudtion Media. Cells were exposed to each test chemical in duplicate and maintained in CO2 incubators for another 48 hours. Chemical plates were thawed to room temperature and 200x concentrations of treatment groups were prepared. 8-point conentration-reponse curves were made with the highest exposure at 100 uM, followed by half-log dilutions, all in 0.5% DMSO. Each test plate contained variouse controls, induction positive controls (1mM phenobarbital), cytotoxicity positive controls ([…] aflatoxin B1), vehicle controls (0.5% DMSO), and total lysis controls (0.5% DMSO). Cell morphology images were taken using an Essen IncuCyte FLR automated microscope, with six 96-well plates imaged in about 24 minutes. Images were captured and exported and JPEG files. Spent culture media was transfered to black-well plates for the LDH assay, and remaining media was sorted at -80 C for later use. Cells were treated with RLT buffer and frozen until shipped for gene expression analysis. Total RNA was isolated from the cell suspension in 75 uL of Buffer RLT (Qiagen, Germantown, MD 20874) by Quintiles/Expression Analysis (Durham, NC) using a custom isolation procedure. Total RNA from each plate well was transferred to a preamplification plate. Fluidigm's 96.96 Dynamic ArrayTM (Fluidigm, Amsterdam, the Netherlands) technology was used for gene expression analyses by quantitative reverse transcription polymerase chain reaction (qRT-PCR, performed by Quintiles/Expression Analysis, Durham, NC)89. Standard TaqManTM Assays (Applied Biosystems/ThermoFisher Scientific, Foster City, CA) were used to assess the expression of 93 genes selected based on their selectivity and sensitivity to important hepatic receptors known to be modulated by environmental chemicals; importance in human hepatocyte functionality; and hepatotoxicity. […]
As to `N#CC(Br)(Br)C(N)=O`, the outcome was inactive.
Still for that read-out and setting: then `c1ccc2c(c1)oc1ccccc12`, with “inactive”.
For `O=C(N[C@H](c1ccccc1)[C@@H]1CN2CCC1CC2)c1c(Cl)ccc(C(F)(F)F)c1Cl`, the half-maximal activity concentration (AC50) is 46.2 µM (active).
`Nc1ccc(N=Nc2ccccc2)cc1`: the outcome was inactive.
In the case of `Cc1cc(N=Nc2ccccc2C)ccc1N`, the AC50 was 3.52 µM (active).
Consider `Clc1ccccc1Cl`, for which the outcome was inactive.
For `Oc1ccccc1Cl`, the call was inactive.
The same measure, in the same setting: the same measure for `CCC12COCN1COC2`: “inactive”; for `CC(O)CCO` (stereo not given): “inactive”.
In the case of `Clc1ccc(C(c2ccc(Cl)cc2)C(Cl)(Cl)Cl)cc1`, the molecule was called inactive.
The same measure, in the same setting: the same measure for `CCC(C)c1ccc(O)cc1` (stereo not given): “inactive”; for `OCCOCCO`: “inactive”.
The same measure, in the same setting: the same measure for `CCNS(=O)(=O)C(F)(F)C(F)(F)C(F)(F)C(F)(F)C(F)(F)C(F)(F)C(F)(F)C(F)(F)F`: “inactive”; for `Brc1ccc(Oc2ccccc2)cc1`: “inactive”.
For the molecule `CC(C)(O)c1cnn2c(-c3ccc(F)c(-c4c(F)cccc4C#N)c3)cnc2n1`, the result was inactive.
For `CCCCCCCCn1sccc1=O`, the result was inactive.
Take `O=Cc1ccco1`: the molecule was called inactive.
Take `O=[N+]([O-])c1ccc(Oc2ccc(Cl)cc2Cl)cc1`: the molecule was called inactive.
`CCCCOC(=O)c1ccccc1C(=O)OCc1ccccc1`: the molecule was classed as inactive.
Consider `c1ccc(C2CO2)cc1` (stereo not given), for which the outcome was inactive.
The same measure, in the same setting: then `Cn1cc(-c2ccccc2)c(=O)c(-c2cccc(C(F)(F)F)c2)c1`, with “inactive”.
Take `C[C@]12C=CC3=C4CCC(=O)C=C4CC[C@H]3[C@@H]1CC[C@@H]2O`: the call was inactive.
As for `COc1cc(C=O)cc2c1[C@H](COC(N)=O)[C@]1(OC(C)=O)ON2C[C@H]2[C@@H]1N2C(C)=O`, the concentration at half-maximal activity (AC50) was 0.579 µM (active).
On to `[Cl-].[Cl-].[Hg+2]`, for which the result was inactive.
Same read-out and setting: then `N#CC(Br)Br`, with “inactive”; and `ClC1=C(Cl)C2(Cl)C3C(Cl)C=CC3C1(Cl)C2(Cl)Cl` (stereo not given), with “inactive”; and `Cc1cccc(N)c1N`, with “inactive”.
Consider `CC(C)COC(=O)c1ccccc1C(=O)OCC(C)C`, for which the call was inactive.
The same measure, in the same setting: the same measure for `COC(=O)Nc1nc2ccccc2[nH]1`: “inactive”; for `CCOc1cccc(C2(N3CCN(c4ccccc4)CC3)CCC(C)CC2)c1` (stereo not given): “inactive”.
Same read-out and setting: then `CN(C)c1ccc(C(=O)c2ccc(N(C)C)cc2)cc1`, with “inactive”.
Turning to `O=C1CCCO1`, the AC50 was 50 µM (active).
For `O=C(Oc1ccc(Br)cc1)N1CCN2CCC1CC2`, the result was inactive.
On to `[O-][Cl+]O`, for which the call was inactive.
As to `Nc1ccc(Cl)cc1N`, the half-maximal activity concentration (AC50) was 13.3 µM (active).
On to `CC(C)(C)OOC(=O)c1ccccc1`, for which the result was inactive.
The same measure, in the same setting: the same measure for `Nc1ccc(Oc2ccc(N)cc2)cc1`: “inactive”; for `CN(C)[C@@H]1C(=O)C(C(N)=O)=C(O)[C@@]2(O)C(=O)C3=C(O)c4c(O)cccc4[C@@](C)(O)[C@H]3C[C@@H]12`: “inactive”; for `c1ccc(NNc2ccccc2)cc1`: “inactive”.
Take `CCOC(=O)[C@]1(c2ccccc2)Oc2ccccc2[C@@H]1N`: the AC50 is 76.2 µM (active).
